# Results as given in the supplement of paper PMC4466140.
# How the values were obtained:
# Assay in all cases: SPOT peptide array binding signal intensity (averaged, normalized) (arbitrary units (background-subtracted, floor 0; scale differs between SH3 domains)); higher = stronger binding of the SH3 domain to the peptide
# AgAbp1 = target: AgAbp1
# Description: (§1)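 GST-tagged SH3 domains from S. cerevisiae (Sc), A. gossypii (Ag), C. albicans (Ca) and S. pombe (Sp) were incubated at 10 ug/ml overnight at 4 C on cellulose SPOT membranes carrying 292 synthetic 15-mer peptides mined from the S. cerevisiae proteome (cysteines replaced by serines). Binding was detected with anti-GST antibody, HRP secondary and chemiluminescence, quantified with Genespotter, and reported as normalized spot intensities averaged over biological replicates.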
# AgBbc1 = target: AgBbc1
# Description: as §1
# AgBem1-D1 = target: AgBem1-D1
# Description: as §1
# AgBzz1-D1 = target: AgBzz1-D1
# Description: as §1
# AgBzz1-D2 = target: AgBzz1-D2
# Description: as §1
# AgCyk3 = target: AgCyk3
# Description: as §1
# AgFus1 = target: AgFus1
# Description: as §1
# AgHof1 = target: AgHof1
# Description: as §1
# AgHse1 = target: AgHse1
# Description: as §1
# AgLsb1 = target: AgLsb1
# Description: as §1
# AgLsb4 = target: AgLsb4
# Description: as §1
# AgMyo5 = target: AgMyo5
# Description: as §1
# AgNbp2 = target: AgNbp2
# Description: as §1
# AgRvs167 = target: AgRvs167
# Description: as §1
# AgSho1 = target: AgSho1
# Description: as §1
# AgSla1-D1-D2 = target: AgSla1-D1-D2
# Description: as §1
# AgSla1-D3 = target: AgSla1-D3
# Description: as §1
# CaAbp1-D1 = target: CaAbp1-D1
# Description: as §1
# CaAbp1-D2 = target: CaAbp1-D2
# Description: as §1
# CaBbc1 = target: CaBbc1
# Description: as §1
# CaBem1-D1 = target: CaBem1-D1
# Description: as §1
# CaBzz1-D1 = target: CaBzz1-D1
# Description: as §1
# CaBzz1-D2 = target: CaBzz1-D2
# Description: as §1
# CaCyk3 = target: CaCyk3
# Description: as §1
# CaFus1 = target: CaFus1
# Description: as §1
# CaHof1 = target: CaHof1
# Description: as §1
# CaHse1 = target: CaHse1
# Description: as §1
# CaLsb1 = target: CaLsb1
# Description: as §1
# CaLsb4 = target: CaLsb4
# Description: as §1
# CaMyo5 = target: CaMyo5
# Description: as §1
# CaNbp2 = target: CaNbp2
# Description: as §1
# CaRvs167 = target: CaRvs167
# Description: as §1
# CaRvs167-3 = target: CaRvs167-3
# Description: as §1
# CaSho1 = target: CaSho1
# Description: as §1
# CaSla1-D1-D2 = target: CaSla1-D1-D2
# Description: as §1
# CaSla1-D3 = target: CaSla1-D3
# Description: as §1
# ScAbp1 = target: ScAbp1
# Description: as §1
# ScBbc1 = target: ScBbc1
# Description: as §1
# ScBem1-D1 = target: ScBem1-D1
# Description: as §1
# ScBzz1-D1 = target: ScBzz1-D1
# Description: as §1
# ScBzz1-D2 = target: ScBzz1-D2
# Description: as §1
# ScCyk3 = target: ScCyk3
# Description: as §1
# ScFus1 = target: ScFus1
# Description: as §1
# ScHof1 = target: ScHof1
# Description: as §1
# ScHse1 = target: ScHse1
# Description: as §1
# ScLsb1 = target: ScLsb1
# Description: as §1
# ScLsb2 = target: ScLsb2
# Description: as §1
# ScLsb3 = target: ScLsb3
# Description: as §1
# ScLsb4 = target: ScLsb4
# Description: as §1
# ScMyo3 = target: ScMyo3
# Description: as §1
# ScMyo5 = target: ScMyo5
# Description: as §1
# ScNbp2 = target: ScNbp2
# Description: as §1
# ScPex13 = target: ScPex13
# Description: as §1
# ScRvs167 = target: ScRvs167
# Description: as §1
# ScSho1 = target: ScSho1
# Description: as §1
# ScSla1-D1-D2 = target: ScSla1-D1-D2
# Description: as §1
# ScSla1-D3 = target: ScSla1-D3
# Description: as §1
# SpAbp1-D1 = target: SpAbp1-D1
# Description: as §1
# SpBbc1 = target: SpBbc1
# Description: as §1
# SpBzz1-D1 = target: SpBzz1-D1
# Description: as §1
# SpBzz1-D2 = target: SpBzz1-D2
# Description: as §1
# SpCyk3 = target: SpCyk3
# Description: as §1
# SpHof1 = target: SpHof1
# Description: as §1
# SpHof1-2 = target: SpHof1-2
# Description: as §1
# SpHof1-3 = target: SpHof1-3
# Description: as §1
# SpHse1 = target: SpHse1
# Description: as §1
# SpLsb1 = target: SpLsb1
# Description: as §1
# SpLsb4 = target: SpLsb4
# Description: as §1
# SpMyo1 = target: SpMyo1
# Description: as §1
# SpNbp2 = target: SpNbp2
# Description: as §1
# SpPex13 = target: SpPex13
# Description: as §1
# SpRvs167 = target: SpRvs167
# Description: as §1
# SpSla1-D1-D2 = target: SpSla1-D1-D2
# Description: as §1
# SpSla1-D3 = target: SpSla1-D3
# Description: as §1
binder,measurement,setting,value
YRRKSIPFAPHQITA,SPOT peptide array binding signal intensity,AgAbp1,34
same,SPOT peptide array binding signal intensity,AgBbc1,11.5
same,SPOT peptide array binding signal intensity,AgBem1-D1,21.5
same,SPOT peptide array binding signal intensity,AgBzz1-D1,99.5
same,SPOT peptide array binding signal intensity,AgBzz1-D2,34
same,SPOT peptide array binding signal intensity,AgCyk3,1
same,SPOT peptide array binding signal intensity,AgFus1,131
same,SPOT peptide array binding signal intensity,AgHof1,5.5
same,SPOT peptide array binding signal intensity,AgHse1,162
same,SPOT peptide array binding signal intensity,AgLsb1,25.8
same,SPOT peptide array binding signal intensity,AgLsb4,24
same,SPOT peptide array binding signal intensity,AgMyo5,≤ 0
same,SPOT peptide array binding signal intensity,AgNbp2,62.5
same,SPOT peptide array binding signal intensity,AgRvs167,3.67
same,SPOT peptide array binding signal intensity,AgSho1,16.5
same,SPOT peptide array binding signal intensity,AgSla1-D1-D2,39
same,SPOT peptide array binding signal intensity,AgSla1-D3,2.5
same,SPOT peptide array binding signal intensity,CaAbp1-D1,187
same,SPOT peptide array binding signal intensity,CaAbp1-D2,116
same,SPOT peptide array binding signal intensity,CaBbc1,41.5
same,SPOT peptide array binding signal intensity,CaBem1-D1,24
same,SPOT peptide array binding signal intensity,CaBzz1-D1,182
same,SPOT peptide array binding signal intensity,CaBzz1-D2,148
same,SPOT peptide array binding signal intensity,CaCyk3,6
same,SPOT peptide array binding signal intensity,CaFus1,159
same,SPOT peptide array binding signal intensity,CaHof1,2
same,SPOT peptide array binding signal intensity,CaHse1,16.8
same,SPOT peptide array binding signal intensity,CaLsb1,3
same,SPOT peptide array binding signal intensity,CaLsb4,13
same,SPOT peptide array binding signal intensity,CaMyo5,0.5
same,SPOT peptide array binding signal intensity,CaNbp2,161
same,SPOT peptide array binding signal intensity,CaRvs167,15.7
same,SPOT peptide array binding signal intensity,CaRvs167-3,18.5
same,SPOT peptide array binding signal intensity,CaSho1,70
same,SPOT peptide array binding signal intensity,CaSla1-D1-D2,118
same,SPOT peptide array binding signal intensity,CaSla1-D3,2.5
same,SPOT peptide array binding signal intensity,ScAbp1,53
same,SPOT peptide array binding signal intensity,ScBbc1,9.25
same,SPOT peptide array binding signal intensity,ScBem1-D1,29.5
same,SPOT peptide array binding signal intensity,ScBzz1-D1,66
same,SPOT peptide array binding signal intensity,ScBzz1-D2,90
same,SPOT peptide array binding signal intensity,ScCyk3,10
same,SPOT peptide array binding signal intensity,ScFus1,89
same,SPOT peptide array binding signal intensity,ScHof1,3.5
same,SPOT peptide array binding signal intensity,ScHse1,380
same,SPOT peptide array binding signal intensity,ScLsb1,0.25
same,SPOT peptide array binding signal intensity,ScLsb2,25
same,SPOT peptide array binding signal intensity,ScLsb3,20
same,SPOT peptide array binding signal intensity,ScLsb4,6
same,SPOT peptide array binding signal intensity,ScMyo3,0.5
same,SPOT peptide array binding signal intensity,ScMyo5,6
same,SPOT peptide array binding signal intensity,ScNbp2,160
same,SPOT peptide array binding signal intensity,ScPex13,185
same,SPOT peptide array binding signal intensity,ScRvs167,33.3
same,SPOT peptide array binding signal intensity,ScSho1,145
same,SPOT peptide array binding signal intensity,ScSla1-D1-D2,166
same,SPOT peptide array binding signal intensity,ScSla1-D3,4.25
same,SPOT peptide array binding signal intensity,SpAbp1-D1,99
same,SPOT peptide array binding signal intensity,SpBbc1,2
same,SPOT peptide array binding signal intensity,SpBzz1-D1,189
same,SPOT peptide array binding signal intensity,SpBzz1-D2,0.5
same,SPOT peptide array binding signal intensity,SpCyk3,≤ 0
same,SPOT peptide array binding signal intensity,SpHof1,25.8
same,SPOT peptide array binding signal intensity,SpHof1-2,1.5
same,SPOT peptide array binding signal intensity,SpHof1-3,106
same,SPOT peptide array binding signal intensity,SpHse1,88.2
same,SPOT peptide array binding signal intensity,SpLsb1,4.5
same,SPOT peptide array binding signal intensity,SpLsb4,48
same,SPOT peptide array binding signal intensity,SpMyo1,5.5
same,SPOT peptide array binding signal intensity,SpNbp2,64
same,SPOT peptide array binding signal intensity,SpPex13,19
same,SPOT peptide array binding signal intensity,SpRvs167,6.33
same,SPOT peptide array binding signal intensity,SpSla1-D1-D2,≤ 0
same,SPOT peptide array binding signal intensity,SpSla1-D3,11
